High-throughput results (PubChem BioAssay)
HDAC3 inh – blocks human histone deacetylase 3 | recombinant HDAC3, fluorogenic peptide/trypsin coupled, fluorescence | inhibition, % at 8.3 µM | 320,000 tested, 0.15% active | AID 2718; in the data active means inhibition above about 26%, passing the limit was not always enough
ALR H2O2 inh – inhibitors of human sulfhydryl oxidase ALR. AID 485317. purified ALR, DTT oxidation, H2O2 HRP-luminol luminescence. inhibition, % (test concentration not listed). 290,000 tested, 3.8% active. P55789;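 active means mean replicate inhibition above about 79%, with every replicate also reaching it, limit read from the data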
GC-B act – GC-B (human) receptor activation | P20594 | HEK293-GC-B cells, CNP EC30, cGMP TR-FRET; 0% at EC30 CNP, 100% saturating CNP | activation, % at 10 µM | 370,000 tested, 0.11% active | AID 1920062;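 active means activation at 10 µM reaching about 35% in either raw or pattern-adjusted values, limit read from the data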
NPR1 activator – GC-A (human) enzyme activation; activation, % at 10 µM; HEK293 GC-A cells, cGMP TR-FRET, EC30 ANP; 0% at EC30 ANP, 100% saturating ANP; 370,000 tested, 0.14% active; P16066; in the data active means activation above about 40%
A number is an active result. The full list was thinned out, with hits kept by preference.

`O=S1(=O)c2c(NCc3ccco3)cccc2Oc2ccccc2CN1Cc1cn(Cc2ccccc2C(F)(F)F)nn1` gave GC-B act inactive and NPR1 activator inactive.
For COc1ccc(CCNC(=O)COC(=O)c2cccs2)cc1OC the results were HDAC3 inh inactive, ALR H2O2 inh inactive, GC-B act inactive and NPR1 activator inactive.
For COc1ccc(CN2CCNC(=O)C2CC(=O)N(C)CCCN2CCOCC2)cc1C (stereo not given) the results were HDAC3 inh inactive, ALR H2O2 inh inactive, GC-B act inactive and NPR1 activator inactive.
For O=C(c1cccc(S(=O)(=O)N2CCc3ccccc32)c1)N1CCN(c2ccccc2)CC1 the results were GC-B act inactive and NPR1 activator inactive.
Cc1ccc(NC2CCCN(C(=O)CCC(=O)c3ccccc3)C2)cc1C (stereo not given) was read as GC-B act inactive and NPR1 activator inactive.
For O=C(CCl)NCc1cc(-c2ccc(Cl)cc2)no1 the results were HDAC3 inh inactive, ALR H2O2 inh 97, GC-B act inactive and NPR1 activator inactive.
For Cc1cccc(C(=O)O/N=C(\N)c2cccc([N+](=O)[O-])c2)c1 the results were HDAC3 inh inactive, ALR H2O2 inh inactive, GC-B act inactive and NPR1 activator inactive.
For S=c1nc(-c2cc(Cl)cc(Cl)c2)[nH][nH]1 the results were HDAC3 inh inactive, ALR H2O2 inh 98, GC-B act inactive and NPR1 activator inactive.
CCc1nnc(NS(=O)(=O)c2ccc(NC(=S)NC(=O)c3ccc(Br)cc3)cc2)s1 was read as HDAC3 inh inactive, ALR H2O2 inh inactive, GC-B act inactive and NPR1 activator inactive.
`C=CCn1c(C)csc1=Nc1ccc(C(=O)O)cc1` gave HDAC3 inh inactive, ALR H2O2 inh inactive, GC-B act inactive and NPR1 activator inactive.
`O=C(c1ccco1)N1CCN=C1SCc1cccnc1` gave HDAC3 inh inactive, ALR H2O2 inh 99, GC-B act inactive and NPR1 activator inactive.
Screening CSc1ncc(Cl)c(C(=O)Nc2cccc(C)c2)n1 returned HDAC3 inh inactive, ALR H2O2 inh inactive, GC-B act inactive and NPR1 activator inactive.
For COc1cccc(NC(=S)NNC(=O)c2ccccc2OC(F)F)c1 the results were HDAC3 inh inactive, ALR H2O2 inh 79, GC-B act inactive and NPR1 activator inactive.
For CCc1nnc(NC(=O)CSc2nc3[nH]c(=O)cc(O)c3s2)s1 the results were HDAC3 inh inactive, ALR H2O2 inh 99, GC-B act inactive and NPR1 activator inactive.
CCOc1ccc(-c2nc(CSCC(=O)NCCCN3CCCC3=O)c(C)o2)cc1 was read as HDAC3 inh inactive, ALR H2O2 inh 99, GC-B act inactive and NPR1 activator inactive.
For COCCn1c(SCC(=O)Nc2ccc(C(N)=O)cc2)nc2c([nH]c3ccccc32)c1=O the results were HDAC3 inh inactive, ALR H2O2 inh 99, GC-B act inactive and NPR1 activator inactive.
`CCN(CC(=O)NCCCN1CCOCC1)S(=O)(=O)c1ccc(Cl)cc1` gave HDAC3 inh inactive, ALR H2O2 inh inactive, GC-B act inactive and NPR1 activator inactive.
Screening O=C(NC1CC2CCCC(C1)N2Cc1cccs1)c1ccc([N+](=O)[O-])cc1 (stereo not given) returned HDAC3 inh inactive and ALR H2O2 inh inactive.
`CC(=O)/C(=N/Nc1cccc(C)c1)N1CCOCC1` gave HDAC3 inh inactive, ALR H2O2 inh 99, GC-B act inactive and NPR1 activator inactive.
`COc1ccc(C2CC(=O)N3CN(c4ccc(C)c(Cl)c4)CSC3=C2C#N)cc1` (stereo not given) gave HDAC3 inh 51, ALR H2O2 inh inactive, GC-B act inactive and NPR1 activator inactive.
`COC(=O)c1ccc(NC2=C(Cl)C(=O)OC2OC(=O)c2ccccc2)cc1` (stereo not given) gave HDAC3 inh inactive, ALR H2O2 inh 97, GC-B act inactive and NPR1 activator inactive.
CCCCC(NC(=O)Cc1c(C)c2cc3c(-c4ccccc4)coc3c(C)c2oc1=O)C(=O)O (stereo not given) was read as HDAC3 inh inactive, ALR H2O2 inh 98, GC-B act inactive and NPR1 activator inactive.
Screening CCCCc1nnc(NC(=O)CSc2nc(O)c(Cc3ccccc3)c(=O)[nH]2)s1 returned HDAC3 inh inactive, ALR H2O2 inh 99.0, GC-B act inactive and NPR1 activator inactive.
